Results: the supplement of paper PMC11732987, “Enantioselective OTUD7B fragment discovery through chemoproteomics screening and high-throughput optimisation” (Communications Chemistry, 2025)

Legend:
Assay in all cases: log2 ratio of Biotin-Ahx-Ub-VS probe labelling (fragment/DMSO); higher = less target engagement (more negative = stronger competition), active = hit call of the paper (q ≤ 0.05, log2 ratio ≤ -1)
Details in all cases: compound concentration: 200 uM; treatment time: 3 h
USP19 = biological target: T1, USP19 (UniProt O94966)
T1 sequence (whole entry): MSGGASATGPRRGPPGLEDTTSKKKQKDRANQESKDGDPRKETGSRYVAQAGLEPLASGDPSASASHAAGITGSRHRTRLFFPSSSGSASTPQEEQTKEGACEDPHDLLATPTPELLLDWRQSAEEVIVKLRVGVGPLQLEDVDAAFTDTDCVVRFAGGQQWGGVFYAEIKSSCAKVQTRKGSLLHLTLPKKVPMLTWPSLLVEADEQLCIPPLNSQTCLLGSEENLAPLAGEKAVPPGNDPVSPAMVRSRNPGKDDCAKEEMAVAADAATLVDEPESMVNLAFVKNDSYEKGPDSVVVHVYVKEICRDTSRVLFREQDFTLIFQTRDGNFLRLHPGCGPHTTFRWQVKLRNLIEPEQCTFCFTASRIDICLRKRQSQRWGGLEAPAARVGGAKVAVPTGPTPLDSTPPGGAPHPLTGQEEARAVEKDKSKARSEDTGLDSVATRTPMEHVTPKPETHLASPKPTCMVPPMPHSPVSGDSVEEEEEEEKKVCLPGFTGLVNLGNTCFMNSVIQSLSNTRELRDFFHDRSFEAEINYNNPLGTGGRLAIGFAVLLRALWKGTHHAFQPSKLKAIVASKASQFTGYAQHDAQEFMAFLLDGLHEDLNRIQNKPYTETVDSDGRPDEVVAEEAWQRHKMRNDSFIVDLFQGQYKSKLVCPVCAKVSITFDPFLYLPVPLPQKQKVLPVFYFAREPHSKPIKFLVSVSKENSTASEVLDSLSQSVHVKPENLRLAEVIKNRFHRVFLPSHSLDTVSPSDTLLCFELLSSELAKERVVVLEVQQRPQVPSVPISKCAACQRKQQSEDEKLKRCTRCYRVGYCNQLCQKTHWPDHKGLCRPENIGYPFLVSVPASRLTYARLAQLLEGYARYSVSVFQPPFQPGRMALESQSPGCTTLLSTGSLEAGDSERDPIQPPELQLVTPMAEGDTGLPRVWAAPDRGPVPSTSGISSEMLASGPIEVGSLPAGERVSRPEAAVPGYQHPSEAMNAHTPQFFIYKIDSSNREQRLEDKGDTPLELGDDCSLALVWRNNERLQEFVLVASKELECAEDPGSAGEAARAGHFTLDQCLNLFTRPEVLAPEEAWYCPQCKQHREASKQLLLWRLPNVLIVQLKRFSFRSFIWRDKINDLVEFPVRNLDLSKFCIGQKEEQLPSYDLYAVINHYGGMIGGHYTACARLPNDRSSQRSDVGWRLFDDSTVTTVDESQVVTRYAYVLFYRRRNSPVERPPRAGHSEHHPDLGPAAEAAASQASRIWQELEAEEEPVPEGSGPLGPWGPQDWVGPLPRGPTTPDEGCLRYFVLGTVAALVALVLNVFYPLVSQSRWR
In short: (§1)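 Each value is an average log2 ratio of fragment to vehicle, tested by unpaired t-test. The underlying Spectronaut label-free quantities were global-median-normalised, and only proteins with ≥2 unique peptides were included. Triplicate HEK293T lysate samples (495 µg) were exposed to fragment at 200 µM or vehicle for 3 h, then to Biotin-Ahx-Ub-VS at 0.5 µM final for 1 h, before NeutrAvidin enrichment of labelled DUBs, LysC and trypsin digestion, and diaPASEF LC-MS/MS.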

USP24 = USP24 (UniProt Q9UPU5)
In short: as §1

USP25 = biological target: T2, USP25 (UniProt Q9UHP3)
T2 sequence (whole entry): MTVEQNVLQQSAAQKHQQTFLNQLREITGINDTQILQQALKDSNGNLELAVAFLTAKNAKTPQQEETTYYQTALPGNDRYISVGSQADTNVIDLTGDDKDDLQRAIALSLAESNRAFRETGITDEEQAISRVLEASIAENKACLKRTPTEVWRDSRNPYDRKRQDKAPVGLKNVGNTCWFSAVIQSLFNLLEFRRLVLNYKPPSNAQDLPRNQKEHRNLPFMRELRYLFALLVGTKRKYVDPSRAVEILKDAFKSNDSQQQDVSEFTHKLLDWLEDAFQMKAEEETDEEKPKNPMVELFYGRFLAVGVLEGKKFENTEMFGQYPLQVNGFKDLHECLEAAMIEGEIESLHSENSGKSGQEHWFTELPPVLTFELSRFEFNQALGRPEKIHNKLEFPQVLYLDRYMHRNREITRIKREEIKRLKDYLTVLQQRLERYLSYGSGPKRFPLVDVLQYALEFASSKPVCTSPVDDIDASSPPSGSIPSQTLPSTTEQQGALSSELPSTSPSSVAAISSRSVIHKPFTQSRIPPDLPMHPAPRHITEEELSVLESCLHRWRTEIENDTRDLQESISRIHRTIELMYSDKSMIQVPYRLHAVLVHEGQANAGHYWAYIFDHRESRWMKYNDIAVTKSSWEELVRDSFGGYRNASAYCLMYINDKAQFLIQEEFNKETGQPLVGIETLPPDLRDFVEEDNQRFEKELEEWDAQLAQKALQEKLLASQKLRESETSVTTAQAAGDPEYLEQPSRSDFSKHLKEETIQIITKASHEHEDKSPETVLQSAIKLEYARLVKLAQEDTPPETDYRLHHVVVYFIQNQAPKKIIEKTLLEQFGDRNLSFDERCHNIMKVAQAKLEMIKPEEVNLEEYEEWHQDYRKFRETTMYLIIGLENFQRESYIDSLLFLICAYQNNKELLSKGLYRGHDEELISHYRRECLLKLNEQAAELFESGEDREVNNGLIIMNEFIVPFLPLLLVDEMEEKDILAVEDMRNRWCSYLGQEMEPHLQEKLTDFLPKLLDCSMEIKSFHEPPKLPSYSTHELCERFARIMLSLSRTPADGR
In short: as §1

USP28 = biological target: T3, USP28 (UniProt Q96RU2)
T3 sequence (whole entry): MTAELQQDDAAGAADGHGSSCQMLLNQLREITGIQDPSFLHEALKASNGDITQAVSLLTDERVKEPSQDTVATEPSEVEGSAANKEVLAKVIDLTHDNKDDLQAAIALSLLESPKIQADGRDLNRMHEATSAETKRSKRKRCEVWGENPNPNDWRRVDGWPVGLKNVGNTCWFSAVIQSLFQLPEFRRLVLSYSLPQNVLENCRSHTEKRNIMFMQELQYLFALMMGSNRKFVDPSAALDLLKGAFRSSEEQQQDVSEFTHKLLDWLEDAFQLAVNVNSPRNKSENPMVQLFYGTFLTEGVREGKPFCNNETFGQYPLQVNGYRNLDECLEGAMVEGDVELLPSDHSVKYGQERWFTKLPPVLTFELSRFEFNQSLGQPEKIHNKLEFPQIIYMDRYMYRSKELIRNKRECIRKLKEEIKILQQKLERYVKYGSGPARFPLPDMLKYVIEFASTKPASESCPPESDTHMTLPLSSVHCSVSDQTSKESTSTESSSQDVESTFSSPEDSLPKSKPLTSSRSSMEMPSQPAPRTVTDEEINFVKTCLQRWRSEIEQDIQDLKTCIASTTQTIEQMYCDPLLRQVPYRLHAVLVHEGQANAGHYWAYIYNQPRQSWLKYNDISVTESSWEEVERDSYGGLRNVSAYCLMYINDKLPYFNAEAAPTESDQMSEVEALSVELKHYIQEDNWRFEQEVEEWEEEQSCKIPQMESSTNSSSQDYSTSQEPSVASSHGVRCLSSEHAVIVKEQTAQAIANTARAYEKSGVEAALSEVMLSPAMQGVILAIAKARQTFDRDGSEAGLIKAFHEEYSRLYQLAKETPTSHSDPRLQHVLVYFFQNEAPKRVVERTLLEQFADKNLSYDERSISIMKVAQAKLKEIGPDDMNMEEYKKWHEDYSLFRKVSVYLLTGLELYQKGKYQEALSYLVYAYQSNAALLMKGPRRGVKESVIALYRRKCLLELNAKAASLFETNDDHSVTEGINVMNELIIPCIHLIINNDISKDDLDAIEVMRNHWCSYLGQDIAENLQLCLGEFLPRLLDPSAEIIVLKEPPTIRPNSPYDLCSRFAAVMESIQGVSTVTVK
In short: as §1

Measured: log2 ratio of Biotin-Ahx-Ub-VS probe labelling

USP24, sequence (Q9UPU5 whole entry): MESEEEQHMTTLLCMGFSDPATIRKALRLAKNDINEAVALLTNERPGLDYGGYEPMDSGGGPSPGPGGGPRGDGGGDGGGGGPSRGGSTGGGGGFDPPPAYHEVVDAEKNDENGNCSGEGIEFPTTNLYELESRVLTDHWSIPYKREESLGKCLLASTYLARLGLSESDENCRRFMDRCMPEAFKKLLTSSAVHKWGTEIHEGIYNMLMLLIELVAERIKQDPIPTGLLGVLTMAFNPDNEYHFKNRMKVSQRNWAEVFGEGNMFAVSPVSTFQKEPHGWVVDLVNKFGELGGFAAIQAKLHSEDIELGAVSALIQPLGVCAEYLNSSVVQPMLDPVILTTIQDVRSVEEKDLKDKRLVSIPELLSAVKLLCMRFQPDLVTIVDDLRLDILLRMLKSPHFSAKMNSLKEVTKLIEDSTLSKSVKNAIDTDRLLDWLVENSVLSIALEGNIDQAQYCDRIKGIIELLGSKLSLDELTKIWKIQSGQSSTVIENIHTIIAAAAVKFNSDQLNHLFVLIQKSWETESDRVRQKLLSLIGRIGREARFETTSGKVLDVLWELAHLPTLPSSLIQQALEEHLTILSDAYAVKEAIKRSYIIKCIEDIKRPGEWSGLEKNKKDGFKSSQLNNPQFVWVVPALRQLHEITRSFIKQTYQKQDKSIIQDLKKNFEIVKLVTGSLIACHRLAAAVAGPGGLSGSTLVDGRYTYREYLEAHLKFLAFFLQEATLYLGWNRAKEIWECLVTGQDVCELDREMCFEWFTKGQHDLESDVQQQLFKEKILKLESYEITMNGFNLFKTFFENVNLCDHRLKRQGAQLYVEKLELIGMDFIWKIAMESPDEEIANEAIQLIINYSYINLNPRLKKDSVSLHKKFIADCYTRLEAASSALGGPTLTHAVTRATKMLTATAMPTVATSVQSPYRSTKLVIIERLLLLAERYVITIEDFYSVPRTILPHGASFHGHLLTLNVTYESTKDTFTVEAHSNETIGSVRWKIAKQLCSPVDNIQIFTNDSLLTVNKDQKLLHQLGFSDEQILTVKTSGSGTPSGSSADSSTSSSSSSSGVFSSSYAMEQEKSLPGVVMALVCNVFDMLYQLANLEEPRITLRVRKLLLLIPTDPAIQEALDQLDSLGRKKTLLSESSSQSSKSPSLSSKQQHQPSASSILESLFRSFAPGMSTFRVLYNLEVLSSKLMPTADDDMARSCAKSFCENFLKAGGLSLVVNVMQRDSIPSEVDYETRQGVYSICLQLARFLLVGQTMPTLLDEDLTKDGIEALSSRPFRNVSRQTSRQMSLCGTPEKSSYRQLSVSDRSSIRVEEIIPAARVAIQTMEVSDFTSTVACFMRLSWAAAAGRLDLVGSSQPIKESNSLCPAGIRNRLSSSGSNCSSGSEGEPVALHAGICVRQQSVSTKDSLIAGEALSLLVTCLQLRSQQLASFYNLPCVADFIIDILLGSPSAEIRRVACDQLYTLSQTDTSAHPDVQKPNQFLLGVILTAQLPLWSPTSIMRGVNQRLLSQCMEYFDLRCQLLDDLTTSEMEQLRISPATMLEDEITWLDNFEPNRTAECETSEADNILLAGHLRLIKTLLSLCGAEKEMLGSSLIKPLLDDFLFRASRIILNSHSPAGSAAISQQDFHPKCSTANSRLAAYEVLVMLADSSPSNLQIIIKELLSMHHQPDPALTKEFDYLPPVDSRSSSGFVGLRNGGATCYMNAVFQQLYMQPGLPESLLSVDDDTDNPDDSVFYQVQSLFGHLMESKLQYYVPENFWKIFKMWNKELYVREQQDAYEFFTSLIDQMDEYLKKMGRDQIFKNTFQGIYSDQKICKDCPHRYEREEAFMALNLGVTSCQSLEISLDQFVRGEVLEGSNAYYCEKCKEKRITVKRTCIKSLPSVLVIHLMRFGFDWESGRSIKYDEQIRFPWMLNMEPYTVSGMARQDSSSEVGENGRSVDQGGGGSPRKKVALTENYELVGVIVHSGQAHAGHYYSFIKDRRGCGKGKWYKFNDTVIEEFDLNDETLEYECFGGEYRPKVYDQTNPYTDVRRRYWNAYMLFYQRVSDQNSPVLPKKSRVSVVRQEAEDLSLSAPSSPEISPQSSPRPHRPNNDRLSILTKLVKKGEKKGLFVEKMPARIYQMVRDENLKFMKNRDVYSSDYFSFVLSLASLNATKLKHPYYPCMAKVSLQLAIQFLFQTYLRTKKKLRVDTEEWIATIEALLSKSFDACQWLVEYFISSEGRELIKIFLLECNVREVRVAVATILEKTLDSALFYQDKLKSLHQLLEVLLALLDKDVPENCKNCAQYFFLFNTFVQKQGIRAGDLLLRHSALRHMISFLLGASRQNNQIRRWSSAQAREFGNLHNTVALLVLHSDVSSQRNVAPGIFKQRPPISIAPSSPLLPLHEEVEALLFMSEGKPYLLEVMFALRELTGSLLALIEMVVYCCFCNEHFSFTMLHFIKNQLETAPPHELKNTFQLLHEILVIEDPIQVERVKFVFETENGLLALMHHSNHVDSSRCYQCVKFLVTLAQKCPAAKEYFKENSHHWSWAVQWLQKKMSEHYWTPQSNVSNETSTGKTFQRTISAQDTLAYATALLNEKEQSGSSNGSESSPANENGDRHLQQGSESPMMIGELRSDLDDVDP

C/C(=C\CNC(=O)CCl)c1cnn(C)c1.Cl
inactive: USP19 -0.404 | USP24 -0.203 | USP25 -0.578 | USP28 -0.395
